{"source": "PubChem BioAssay AID1851", "about": "(National Center for Advancing Translational Sciences (NCATS), 2009)", "note": "Where “and” joins values, the source holds several entries; their conditions need not be identical. Equal entries are not always repeated. In all, about 16,000 compounds went through this assay and about 5,100 (32%) were called active. Inconclusive results (about 25%) are left out. The list shows a part of the results. A number with no mark means an inactive call. The call rests on the fitted dose curve; in most records, active means well fitted curve in the direction sought with a large enough effect; inconclusive means small, poorly fitted or top-dose-only effect, or effect the other way; inactive means no such curve, though single readings can be large or run the other way. On the % scale 0 is the no-effect control and ±100 the full control effect.", "data": [{"target": "Cytochrome P450 3A4 (Homo sapiens) (UniProt P08684)", "sequence (P08684 whole entry, looked up)": "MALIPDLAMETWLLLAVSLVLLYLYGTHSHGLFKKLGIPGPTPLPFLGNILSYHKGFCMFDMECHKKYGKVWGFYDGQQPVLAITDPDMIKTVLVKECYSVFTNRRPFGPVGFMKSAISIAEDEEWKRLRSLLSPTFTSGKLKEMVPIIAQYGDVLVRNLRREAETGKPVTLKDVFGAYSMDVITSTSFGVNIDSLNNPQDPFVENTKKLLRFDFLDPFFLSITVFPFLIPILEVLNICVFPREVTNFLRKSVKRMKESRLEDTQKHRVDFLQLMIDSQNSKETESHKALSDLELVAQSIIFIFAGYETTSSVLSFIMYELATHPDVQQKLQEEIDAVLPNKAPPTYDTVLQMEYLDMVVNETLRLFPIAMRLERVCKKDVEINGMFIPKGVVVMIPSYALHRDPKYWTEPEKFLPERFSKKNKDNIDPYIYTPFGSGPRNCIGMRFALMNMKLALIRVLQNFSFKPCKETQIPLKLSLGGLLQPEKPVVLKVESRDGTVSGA", "experiment": "Cytochrome panel assay with activity outcomes", "settings": "recombinant CYP, pro-luciferin dealkylation, luminescence, p450-cyp3a4; series mostly up to 57.1 µM", "protocol": "The P450 gene superfamily is involved in the metabolism and clearance of xenobiotics. This assay used various human CYP P450 isozymes to measure the dealkylation of various pro-luciferin substrates to luciferin. The luciferin is then measured by luminescence after the addition of a luciferase detection reagent. Pro-luciferin substrate concentration in the assay was equal to its KM for its CYP P450 isozyme. Inhibitors and some substrates limit the production of luciferin, and decrease measured luminescence.\nNCGC Assay Protocol Summary:\n1, Reagent, 2 uL, Isozyme and Pro-Luciferin\n2, Library compounds, 23 nl, 40 uM to 0.24 nM dilution series\n3, Controls, 23 nl, Isozyme specific inhibitor\n4, Reagent, 2 uL, NADPH regeneration solution\n5, Incubation time, 60 min, Isozyme specific temperature\n6, Reagent, 4ul, Detection reagent\n7, Incubation time, 20 min, Isozyme specific temperature\n8, Detection, 1 sec, ViewLux luminescent read\nThe luciferase-based P450-GloTM Screening Systems were obtained from Promega (Madison, WI) for CYP 1A2 (V9770), CYP 2C9 (V9790), CYP2 C19 (V9880), CYP 2D6 (V9890), and CYP 3A4 Luciferin-PPXE (V9910) and were adapted for 1,536-well microplates and an automated protocol. The control compounds furafylline for 1A2 (F124), sulfaphenazole for CYP 2C9 (S0758), ketoconazole for CYP 2C19 (K1003), quinidine for 2D6 (Q3625), and ketoconazole for 3A4 (K1003) were purchased from Sigma Aldrich (St. Louis, MO). Recombinant P450 enzymes were obtained from baculovirus constructs expressed in insect cells (BD/Gentest).\nMedium-binding white solid Kalypsys plates used. Mixtures kept on ice. 1A2: 10 nM 1A2, 100 uM Luc-ME, 100 mM KPO4; 2C9: 10 nM 2C9, 100 uM Luc-H, 25 mM KPO4; 2C19: 5 nM 2C19, 10 uM Luc-H EGE, 50 mM KPO4; 2D6: 5 nM 2D6, 30 uM Luc-ME EGE, 100 mM KPO4; 3A4: 10 nM, 25 uM Luc-PPXE. All amounts are reflected in their final concentration, working concentration is 2x.\nNADPH regeneration solution: 1.3 mM NADP+, 3.3 mM glucose-6-phosphate, 3.3 mM MgCl2, 0.4 U/mL glucose-6-phosphate dehydrogenase for all isozymes, 200 mM KPO4 for 3A4. Mixture prepared at RT but kept on ice during automated run.\nRT incubation in auxilliary plate hotel for 1A2, 2D6, and 3A4; 37C for 2C9 and 2C19.\nKeywords: P450, CYP1A2, CYP2C19, CYP2C9, CYP2D6, CYP3A4, Luciferase, MLSMR, MLSCN, NIH Roadmap, qHTS, NCGC", "values": [{"smiles": "C[C@H]1CN(C2CCC(C#N)(c3ccc(F)cc3)CC2)CC[C@@]1(C(=O)O)c1ccccc1", "note": "(stereo not given in full)", "activity, negative = inhibition": "0.78% [at 25.6 µM]"}, {"smiles": "CN1[C@@H](C[C@@H](O)c2ccccc2)CCC[C@@H]1C[C@H](O)c1ccccc1", "activity, negative = inhibition": "inactive"}, {"smiles": "CN1CC[C@@]23c4ccccc4N[C@H]1[C@]21CCN(C)[C@@H]3Nc2ccccc21", "activity, negative = inhibition": "-11.4% [at 25.6 µM]"}, {"smiles": "Cc1cc(C)nc(NC2=NCCS2)n1", "activity, negative = inhibition": "inactive"}, {"smiles": "O=C(Cc1ccc(Cl)c(Cl)c1)N1CCCC[C@H]1CN1CCCC1", "AC50": "15.8 µM (active) and 7.94 µM (active)"}, {"smiles": "C/C(=C\\C=C/[C@@H](C)C(=O)O)[C@H]1CN[C@H](C(=O)O)[C@@H]1CC(=O)O", "activity, negative = inhibition": "inactive"}, {"smiles": "O=C1C2CCN(CC2)C1(CO)CO", "activity, negative = inhibition": "inactive"}, {"smiles": "c1ccc(CN2CCC3(CCNCC3)CC2)cc1", "activity, negative = inhibition": "inactive"}, {"smiles": "C[C@@H](Cc1ccccc1)NCCC(c1ccccc1)c1ccccc1", "activity, negative = inhibition": "-15.2% [at 25.6 µM]"}, {"smiles": "CN1C(=O)CCS(=O)(=O)[C@@H]1c1ccc(Cl)cc1", "activity, negative = inhibition": "-19.6% [at 25.6 µM]"}, {"smiles": "CN1C(=O)C(=Cc2ccc(N3CCCCCC3)o2)C(=O)N(C)C1=S", "AC50": "3.98 µM (active)"}, {"smiles": "COc1c2c(cc3c1OCO3)CCN(C)C2", "activity, negative = inhibition": "-16.8% [at 25.6 µM]"}, {"smiles": "CC(C)(C)NC[C@H](O)c1ccccc1Cl", "activity, negative = inhibition": "inactive"}, {"smiles": "O=S(=O)(O)/C(=C\\c1ccccc1)c1ccccc1", "note": "(tested in a mixture with another compound)", "activity, negative = inhibition": "-11.7% [at 11.4 µM]"}, {"smiles": "NCCP(=O)(O)O", "activity, negative = inhibition": "-6.9% [at 11.4 µM]"}, {"smiles": "O=S(=O)(NCCO)c1cc[c]([Sb](=[O])([OH])[OH])cc1", "activity, negative = inhibition": "9.57% [at 11.4 µM]"}, {"smiles": "Oc1ccc(-c2nc(-c3ccc(F)cc3)c(-c3ccncc3)[nH]2)cc1", "AC50": "0.501 µM (active)"}, {"smiles": "CC[C@]1(C2=NCCN2)Cc2ccccc2O1", "activity, negative = inhibition": "inactive"}, {"smiles": "C[C@]1(C(=O)O)[C@@H]2CC[C@@H](O2)[C@@]1(C)C(=O)O", "activity, negative = inhibition": "inactive"}, {"smiles": "N[C@@]1(C(=O)O)CC[C@H](C(=O)O)C1", "activity, negative = inhibition": "inactive"}, {"smiles": "C=CCN1C(=O)c2ccccc2Sc2ccc(C(=O)N3CCC4(CC3)OCCO4)cc21", "AC50": "3.98 µM (active)"}, {"smiles": "NC(=O)CN1CCCC1=O", "activity, negative = inhibition": "inactive"}, {"smiles": "COc1cc(CCN)c(OC)c(OC)c1", "activity, negative = inhibition": "-5.19% [at 11.4 µM]"}, {"smiles": "O=[As](O)(O)c1ccc(N=Nc2ccc(O)cc2)cc1", "activity, negative = inhibition": "-4.07% [at 11.4 µM]"}, {"smiles": "CC(C)C[C@H]1C(=O)N2CCC[C@@H]2[C@@]2(O)O[C@](NC(=O)[C@@H]3C=C4c5cccc6[nH]cc(c56)C[C@@H]4N(C)C3)(C(C)C)C(=O)N12", "AC50": "2 µM (active)"}, {"smiles": "CN(C(=O)Cc1ccc(Cl)c(Cl)c1)[C@@H](CN1CCCC1)c1cccc(OCC(=O)O)c1", "activity, negative = inhibition": "inactive"}, {"smiles": "CCCCCC[C@H]1C(=O)O[C@H](C)[C@H](NC(=O)c2cccc(NC=O)c2O)C(=O)O[C@@H](C)[C@H]1OC(=O)CC(C)C", "AC50": "5.01 µM (active)"}, {"smiles": "CCN(CC)C1=NC(=[N+](CC)CC)c2ccccc21", "activity, negative = inhibition": "inactive"}, {"smiles": "CCc1ccc(CCN2CCCCC2)nc1", "activity, negative = inhibition": "-16.1% [at 11.4 µM]"}, {"smiles": "CN(C(=O)Cc1ccc(Cl)c(Cl)c1)[C@H](CN1CCCC1)c1ccccc1", "AC50": "6.31 µM (active)"}]}]}
